{
  "source": "PubChem BioAssay AID1508642",
  "about": "(National Center for Advancing Translational Sciences (NCATS), 2021)",
  "note": "In all, about 43,000 compounds went through this assay and about 200 (0.47%) were called active. Not shown: some 12% with an inconclusive outcome. This excerpt belongs to a sample that is enriched for actives. Values without a mark were called inactive. Calls follow the shape of the dose curve; as a rule, active = well fitted cell-killing curve with a large enough effect; inconclusive = small, poorly fitted or top-dose-only effect, or effect the other way; inactive = flat fitted curve, though single readings scatter. % is scaled to controls: 0 for no effect and ±100 for the full control effect; potency is read from the fitted curve at half-maximal effect.",
  "data": [
    {"assay": "Cell viability qHTS assay in S16 Pmp22-F2sN cells; also: nearly all actives have a fitted effect of over 65% in size", "conditions": "S16 Pmp22-F2sN Schwann cells (luciferase reporters placed in the Pmp22 gene) viability, CellTiter-Glo, 24 h; series mostly up to 57.5 µM; activity change, negative = cytotoxicity: at the top concentration", "source_text": "Assay Provider: Jim Inglese Ph.D. National Center for Advancing Translational Science, National Institutes of Health, Rockville, MD CMT is a heterogeneous group of neurological disorders that affect approximately 1 in 2,500 people. In particular, the most common form of CMT, CMT1A is genetically linked to the duplication of the PMP22 gene which leads to Schwann cell overexpression, thus manifesting itself as a typical case of dose-sensitive diseases. To identify small molecule compounds that can mediate the expression of PMP22 we developed a phenotypic assay screening strategy by utilizing genome editing techniques to construct Schwann cell lines containing novel reporter technology to monitor the transcriptional or translational regulation of PMP22. For high sensitivity we use a bioluminescent reporter system embedded in the 3' UTR of the PMP22 gene (S16(c9) Pmp22-F2sN) to identify compounds that inhibit gene expression. […] We can further discriminate the effect of all transcriptionally active molecules on PMP22 translation or stability with an assay that incorporates a short NLuc peptide (HiBiT) at the C-terminus of expressed PMP22 (S16(f8) PMP22-HiBiT) allowing alpha complementation and luminescence detection of membrane-associated PMP22 protein. These assays were screened against the NCATS Sytravon Library Collection. Miniaturization of these assays to 1536-well plate format for quantitative high throughput screening (qHTS) yielded rich data sets immediately from the qHTS assay (S16(c9) Pmp22-F2sN), when compared with data from a cell viability assay (Cell TiterGlo) to identify compounds that decreased the output signals through cellular toxicity to streamline the selection process of actives for subsequent characterization using the HiBiT assay (S16(f8) PMP22-HiBiT).\nCell viability assay in S16 Pmp22-F2sN cells PROTOCOL TABLE (format as described by Inglese J, Shamu CE and Guy RK. 2007) SEQUENCE No. (e.g., 1, 2, 3, etc.); […] (e.g., Cells, Incubation, Reagent, etc.); VALUE and DESCRIPTION. 1. Cells. Add 500-1,000 cells in 4 uL in growth media (DMEM High Glucose, No Phenol Red media + 10% heat-inactivated FBS + 1% Pen/Strep supplemented media) per well into Greiner 1536-well white/solid bottom high base, TC-treated plates. 2. Compounds. Library compounds and controls added at 23nL per well, transferred by Pin Tool. 3. Incubation. Incubate plates at 37C, 5% CO2, 95% RH for 24 h. 4. Reagent. Add 3uL CellTiter-Glo per well of Greiner 1536-well plates. 5. Incubation. Incubate plates at room temperature for 15 min., protect from light. 6. Detector. FLuc luminescence measured using CCD-based camera (Viewlux). NOTES (numbers refer to Sequence numbers above; values are from representative experiments) 6. Luminescence Read: Clear filter; Exposure = 1 sec, Gain = High, Speed = Slow, Binning = 2X REFERENCES: 1. Inglese J, Shamu CE and Guy RK, Reporting data from high throughput screening of small molecule libraries, Nature Chemical Biology, 2007, 3(8): 438-441. doi.org/10.1038/nchembio0807-438 2. Yasgar A, Shinn P, Jadhav A, Auld DS, Michael S, Zheng W, Austin CP, Inglese J and Simeonov A, Compound Management for Quantitative High-Throughput Screening. J. Assoc. Lab. Auto., 2008, 13: 79-89. doi: 10.1016/j.jala.2007.12.004", "units": {"activity change, negative = cytotoxicity": "%"}, "values": [
      {"smiles": "COc1cc(C(=O)NCC(c2ccc(Cl)cc2)N2CCOCC2)cc(OC)c1OC", "note": "(stereo unspecified)", "activity change, negative = cytotoxicity": 0.597},
      {"smiles": "COc1ccccc1NC(=O)c1sc2nc(C)c(C(=O)Nc3ccc(Cl)cc3)c(-c3ccc(Br)cc3)c2c1N", "Potency": "14.1 µM (active)"},
      {"smiles": "CN(C(=O)CSc1nnc(NC(=O)Nc2ccccc2)s1)c1ccccc1", "activity change, negative = cytotoxicity": -10},
      {"smiles": "CCOc1ccc(NC(=O)CCC(=O)N2CC(C)Oc3ccc(C)cc32)cc1", "note": "(stereo unspecified)", "activity change, negative = cytotoxicity": 6.01},
      {"smiles": "CCN(Cc1ccccc1)S(=O)(=O)c1ccc2c(c1)CCCN2C(C)=O", "activity change, negative = cytotoxicity": -7.49},
      {"smiles": "O=C(NC1CC(=O)N(c2ccc(F)cc2)C1)C1CCCCC1", "note": "(stereo unspecified)", "activity change, negative = cytotoxicity": 5.27},
      {"smiles": "CCOc1ccccc1CNC(=O)c1cnc2c(-c3ccc(OCC)c(OCC)c3)c(C)nn2c1C", "activity change, negative = cytotoxicity": -2.71},
      {"smiles": "CCOc1ccc(C(=O)c2cn(Cc3ccccc3OC)c3ccc(F)cc3c2=O)cc1", "activity change, negative = cytotoxicity": -2.17},
      {"smiles": "CCCNC(=O)CCC(=O)N1Cc2ccccc2Oc2ncccc21", "activity change, negative = cytotoxicity": 0.274},
      {"smiles": "O=C(CSc1n[nH]c(-c2ccccc2)n1)N1CCCCC1", "activity change, negative = cytotoxicity": 3.55},
      {"smiles": "CCc1ccccc1NC(=O)Cc1ccc(NC(=O)N2CCCCc3ccccc32)cc1", "activity change, negative = cytotoxicity": 14.9},
      {"smiles": "COc1ccc(C2=CC(c3ccccc3Cl)n3nc(-c4ccc(Cl)cc4)nc3N2)cc1", "note": "(stereo unspecified)", "activity change, negative = cytotoxicity": -1.8},
      {"smiles": "COc1cn(CC(=O)Nc2cccc(C)c2C)c(CN2CCCCC2)cc1=O", "activity change, negative = cytotoxicity": -2.31},
      {"smiles": "CC(C)Cn1c(-c2ccc(S(=O)(=O)N3CCOCC3)cc2)csc1=Nc1cc(Cl)ccc1Cl", "activity change, negative = cytotoxicity": 1.99},
      {"smiles": "CCN(CCCNC(=O)c1cc2cc3cc(OC)ccc3nc2s1)c1ccccc1", "activity change, negative = cytotoxicity": -0.951},
      {"smiles": "Cc1nnc(SCc2cc(=O)c3cc(F)ccc3[nH]2)n1C", "activity change, negative = cytotoxicity": 12.3},
      {"smiles": "Cc1ccc(CN2CCc3nc(N4CCN(C)CC4)ncc3C2)cc1", "activity change, negative = cytotoxicity": 1.27},
      {"smiles": "Cc1ccc(-c2cc(-c3coc4ccccc4c3=O)c3c(n2)-c2cc(Cl)ccc2OC3)cc1", "activity change, negative = cytotoxicity": 12},
      {"smiles": "COc1cccc2cc(-c3nc(Cl)c4c5c(sc4n3)CC(C)CC5)c(=O)oc12", "note": "(stereo unspecified)", "activity change, negative = cytotoxicity": 6.33},
      {"smiles": "CCOCCn1ccc2c(OCC(=O)NCc3ccc(C)cc3)cccc2c1=O", "activity change, negative = cytotoxicity": -27.9},
      {"smiles": "COc1ccc(CCNC(=O)CCCn2c(=O)c3ccccc3n(Cc3ccc(C)cc3)c2=O)cc1OC", "activity change, negative = cytotoxicity": 15.9},
      {"smiles": "Cc1c2cnn(-c3ccccc3)c(=O)c2c(C)n1C(C)C(=O)Nc1ccc(Br)cc1F", "note": "(stereo unspecified)", "activity change, negative = cytotoxicity": 2.31},
      {"smiles": "Cc1ccsc1CN(C(=O)c1oc2ccc(Br)cc2c1C)C1CCS(=O)(=O)C1", "note": "(stereo unspecified)", "activity change, negative = cytotoxicity": -28.5},
      {"smiles": "COc1ccccc1CNC(=O)CS(=O)(=O)c1cccc2nsnc12", "activity change, negative = cytotoxicity": 1.47},
      {"smiles": "CC1CCCCN1CC(=O)N1CCCc2c1c(=O)oc1ccc(OCc3ccccc3)cc21", "note": "(stereo unspecified)", "activity change, negative = cytotoxicity": 0.438},
      {"smiles": "Cc1ccccc1C(=O)Nc1cc(C)c(O)c(-c2nc3ccccc3o2)c1", "activity change, negative = cytotoxicity": 17},
      {"smiles": "Cc1cccc2c1-c1sc(C(=O)Nc3ccc(F)cc3F)cc1CO2", "activity change, negative = cytotoxicity": 4.55},
      {"smiles": "Cc1ccc(C)c(N2CCN(C(=O)Cn3ncc4c(=O)oc5ccc(C)cc5c43)CC2)c1", "activity change, negative = cytotoxicity": 4.69},
      {"smiles": "CCN1CCN(c2ncc3c(n2)CC(c2ccccc2O)CC3=O)CC1", "note": "(stereo unspecified)", "activity change, negative = cytotoxicity": 1.55},
      {"smiles": "COc1ccc2c(c1)c(=O)c(C(=O)c1ccccc1)cn2CC(=O)Nc1ccc2c(c1)OCCO2", "activity change, negative = cytotoxicity": -17.2},
      {"smiles": "Cc1cc(F)ccc1NS(=O)(=O)c1ccc(-n2cccn2)cc1", "activity change, negative = cytotoxicity": -14.3},
      {"smiles": "COc1ccc(CCNC(=O)CCCn2c(=O)c3ccccc3n(Cc3ccc(F)cc3Cl)c2=O)cc1OC", "activity change, negative = cytotoxicity": -1.56},
      {"smiles": "O=C(CN1CCN(Cc2ccc(Cl)cc2)C1=O)NCc1ccc(F)cc1", "activity change, negative = cytotoxicity": 1.11},
      {"smiles": "Cc1cc(C)c2oc(C(=O)Nc3ccc(S(=O)(=O)N4CCCCCC4)cc3)cc(=O)c2c1", "activity change, negative = cytotoxicity": 11.6},
      {"smiles": "COc1ccc(S(=O)(=O)n2nc(C)c(S(=O)(=O)N3CCCCCC3)c2C)cc1", "activity change, negative = cytotoxicity": -8.85},
      {"smiles": "COc1ccc(CCNC(=O)c2cn(C)c3ccc(S(=O)(=O)N(C)C4CCCCC4)cc3c2=O)cc1OC", "activity change, negative = cytotoxicity": -12.3},
      {"smiles": "CCCCCn1c(CCNC(=O)c2ccc(F)cc2)nc2ccccc21", "activity change, negative = cytotoxicity": -24.8},
      {"smiles": "O=C(CC1C(=O)N(c2ccccc2)C(=O)N1CCc1cccs1)Nc1ccc(F)cc1", "note": "(stereo unspecified)", "activity change, negative = cytotoxicity": -17.5},
      {"smiles": "COc1ccc(-n2c(SC)nc3sc4c(c3c2=O)CCN(C(C)=O)C4)cc1", "activity change, negative = cytotoxicity": 2.85},
      {"smiles": "CCOc1ccccc1NC(=O)Cn1c(=O)n(Cc2ccccc2)c(=O)c2c(C)c(C(=O)N(C)C)sc21", "activity change, negative = cytotoxicity": 5.8},
      {"smiles": "Cc1ccc(C)c(NC(=O)CSC2=Nc3ccccc3N=C(c3ccc(F)cc3)C2)c1", "activity change, negative = cytotoxicity": -2.61},
      {"smiles": "COc1ccc(N2CCN(c3nc(-c4ccccc4F)nc4ccccc34)CC2)cc1", "activity change, negative = cytotoxicity": -1.56},
      {"smiles": "Cc1ccc2nc(CN3CCN(S(=O)(=O)c4ccc(C)c(C)c4)CC3)oc2c1", "activity change, negative = cytotoxicity": 10.1},
      {"smiles": "O=C(Nc1ccc(Br)cc1)c1cc2nc(-c3ccccc3)cc(-c3ccccc3)n2n1", "activity change, negative = cytotoxicity": 5.96},
      {"smiles": "CC1=C(C(=O)Nc2ccccc2)C(c2ccc(C)cc2)n2nc(SCc3ccccc3C)nc2N1", "note": "(stereo unspecified)", "activity change, negative = cytotoxicity": 3.66},
      {"smiles": "CCC(=O)N1CCc2cc(S(=O)(=O)NC(C(=O)Nc3ccc(C(C)=O)cc3)C(C)C)ccc21", "note": "(stereo unspecified)", "activity change, negative = cytotoxicity": 1.35}
    ]}
  ]
}
